Measurements from PubChem BioAssay (Tox21).
Several values for one entry are separate records, joined by “and”; a condition that tells them apart may be missing. Identical values can stand only once. Records with an inconclusive call do not appear. The source holds several records for some structures; these can differ, active in one and inactive in another. Activity calls are given as the source filed them. Unless noted, calls follow the shape of the full dose curve.

Experiments:
[1] = Nuclear factor erythroid 2-related factor 2/antioxidant responsive element (Nrf2/ARE) small molecule agonists: qHTS cell viability counter screen in human keratinocytes (AID 1919968; active = well fitted cell-killing curve with a large enough effect in the repeat runs; also: nearly all actives have a fitted effect of over 55% in size; also: potency is read from the fitted curve at half-maximal effect)
Summary of the method: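 Stably transfected HaCaT (KeratinoSens), 1,500/well. Test agents in DMSO were applied for 23 h, 37 C/5% CO2. CellTiter-Fluor was incubated 1 h before the fluorescence read.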

[2] = Nuclear factor erythroid 2-related factor 2/antioxidant responsive element (Nrf2/ARE) small molecule agonists: luciferase reporter gene qHTS assay in human keratinocytes (AID 1919969); also: nearly all actives have a fitted effect of over 35% in size; also: potency is read from the fitted curve at half-maximal effect
[3] = biological target: Gonadotropin-releasing hormone receptor (Homo sapiens) (UniProt P30968); assay: Human gonadotropin-releasing hormone receptor (GnRHR) small molecule agonists, calcium flux assay in GnRHR-HEK293 cells (AID 1920063); also: nearly all actives have a fitted effect of over 35% in size
Summary of the method: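 Stable human GnRHR HEK293 line. 18 h plating, then calcium dye for 1 h at 37 C. Agonist-mode compound addition from DMSO stocks; fluorescence monitored 3 min.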

[4] = G protein-coupled receptor (GPCR) small molecule agonists, calcium flux assay: HEK293 wild type cell line counter screen (AID 1920065)
Summary of the method: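 Following 18 h incubation at 37 C/5% CO2, plates got calcium dye for 1 h; compounds, ATP or DMSO were then pinned in and fluorescence followed kinetically (480/540 nm).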

[5] = p53 small molecule agonists, cell-based qHTS assay with human liver microsomes (AID 1963577)
Summary of the method: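 p53RE-bla cells, 4,000/well, compound added after 5 h, with human liver microsomes 0.5 mg/mL and NADPH 0.5 mg/mL final; 16 h at 37 C, then LiveBLAzer 2 h RT, fluorescence.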

[6] = p53 small molecule agonists, cell-based qHTS assay with rat liver microsomes (AID 1963578)
Summary of the method: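 p53RE-bla cells, 4,000/well, pre-incubated 5 h, then given compounds plus rat liver microsomes (0.5 mg/mL final) and NADPH (0.5 mg/mL final). Incubation 16 h at 37 C; beta-lactamase reporter read by LiveBLAzer fluorescence after 2 h at room temperature.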

[7] = p53 small molecule agonists, cell-based qHTS assay with human liver microsomes: qHTS cell viability counter screen (AID 1963579); also: nearly all actives have a fitted effect of over 45% in size
Summary of the method: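 p53RE-bla cells, 4,000/well, dosed 5 hours after plating, with human liver microsomes (0.5 mg/mL final) plus NADPH (0.5 mg/mL final), 16 hours at 37 C. Viability read as CellTiter-Glo luminescence after 30 min at room temperature.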

[8] = p53 small molecule agonists, cell-based qHTS assay with rat liver microsomes: qHTS cell viability counter screen (AID 1963580); also: nearly all actives have a fitted effect of over 45% in size
Summary of the method: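 Cytotoxicity counter screen: intracellular ATP read by CellTiter-Glo luminescence in the p53 reporter wells. HCT-116 p53RE-bla cells were treated for 16 h at 37 C alongside rat liver microsomes and NADPH, each 0.5 mg/mL final.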

[9] = p53 small molecule agonists, cell-based qHTS assay: qHTS cell viability counter screen (AID 1963581); also: nearly all actives have a fitted effect of over 45% in size; also: potency is read from the fitted curve at half-maximal effect
Summary of the method: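 qHTS counter screen: 16 h compound exposure at 37 C of p53RE-bla HCT-116 cells (4,000 per well, seeded 5 h prior), cell viability by ATP luminescence.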

[10] = biological target: 5-hydroxytryptamine receptor 2A (Homo sapiens) (UniProt P28223); assay: 5-hydroxytryptamine receptor 2A (HTR2A) small molecule antagonists, cell-based qHTS assay (AID 1963586); also: nearly all actives have a fitted effect of over 45% in size
Summary of the method: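 CHO cells stably expressing human HTR2A were plated for 18 h at 37 C, then loaded with calcium dye for 1 h. Compounds were preincubated 5 min at room temperature before DOI (4 nM solution) was added. Kinetic fluorescence was read for 3 min.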

[11] = biological target: 5-hydroxytryptamine receptor 2A (Homo sapiens) (UniProt P28223); assay: 5-hydroxytryptamine receptor 2A (HTR2A) small molecule agonists, cell-based qHTS assay (AID 1963587); also: nearly all actives have a fitted effect of over 30% in size
Summary of the method: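 Kinetic calcium-flux fluorescence (2 min, 1 sec intervals) after compound addition in agonist mode. HTR2A-CHO cells were cultured 18 h, then dye-loaded 1 h at 37 C.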

[12] = biological target: Muscarinic acetylcholine receptor M1 (Homo sapiens) (UniProt P11229); assay: Cholinergic receptor muscarinic 1 (CHRM1) small molecule antagonists, cell-based qHTS assay (AID 1963588); also: nearly all actives have a fitted effect of over 40% in size
Summary of the method: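 Compounds were tested at 15 concentrations in three independent runs. Dye-loaded CHRM1-CHO cells were exposed 5 min at room temperature before stimulation by acetylcholine added at 50nM. Intracellular calcium was read kinetically on FDSS for 3 min.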

[13] = biological target: Muscarinic acetylcholine receptor M1 (Homo sapiens) (UniProt P11229); assay: Cholinergic receptor muscarinic 1 (CHRM1) small molecule agonists, cell-based qHTS assay (AID 1963589); also: nearly all actives have a fitted effect of over 35% in size
Summary of the method: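 Kinetic fluorescence (1 s intervals) of calcium-sensitive dye in human M1 CHO cells after compound addition; cells pre-incubated 18 h at 37 C/5% CO2 and dye-loaded 1 h.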

[14] = cAMP Responsive Elements (CRE) small molecule agonists, cell-based qHTS assay (AID 1963590)
Summary of the method: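 Test agents in DMSO were incubated 3 h at 37 C/5% CO2 with CRE-bla HEK 293T cells seeded 18 h earlier; LiveBLAzer B/G FRET substrate was added and read after 2 h at room temperature.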

[15] = cAMP Responsive Elements (CRE) small molecule antagonists, cell-based qHTS assay (AID 1963591; active = well fitted inhibition curve with a large enough effect in the signal ratio in the repeat runs, not every such curve was filed as active; the % refers to the signal ratio)
Summary of the method: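 Reporter line CRE-bla HEK 293T in dialyzed-FBS DMEM; cells preincubated 18 h, treated 3 h with compound plus NKH477 (0.25 uM final); LiveBLAzer FRET, 2 h RT.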

[16] = biological target: Beta-2 adrenergic receptor (Homo sapiens) (UniProt P07550); assay: Adrenergic beta2 receptor (ADRB2) small molecule antagonists, cell-based qHTS assay (AID 1963592); also: series mostly up to about 92 µM; nearly all actives have a fitted effect of over 50% in size
Summary of the method: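 Assay format: CHO-ADRB2 cells, 18-20hr seeding at 37C/5% CO2, then compound plus 1nM isoproterenol agonist mix for 0.5hr RT. Homogeneous time-resolved fluorescence cAMP detection after 1hr, expressed as 665/615 nm ratio.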

[17] = biological target: D(2) dopamine receptor (Homo sapiens) (UniProt P14416); assay: Dopamine D2 receptor (DRD2) small molecule agonists, cell-based qHTS assay (AID 1963594); also: nearly all actives have a fitted effect of over 35% in size
Summary of the method: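 cAMP accumulation in DRD2-HEK293 cells measured by HTRF after 1 h detection; compounds added 10 min before NKH477 (200nM […]) forskolin-analogue stimulation, 30 min at room temperature, with Ro20-1724 present at 0.1 mM final.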

[18] = biological target: D(2) dopamine receptor (Homo sapiens) (UniProt P14416); assay: Dopamine D2 receptor (DRD2) small molecule antagonists, cell-based qHTS assay (AID 1963595; active = well fitted inhibition curve with a large enough effect in the signal ratio in the repeat runs, with a control signal flat; the % refers to the signal ratio)
Summary of the method: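 Human DRD2 antagonist qHTS measuring cAMP by HTRF. The cells are exposed to compound for 10 min, then to NKH477 (200 nM) and quinpirole (12 nM) for 30 min at RT, with Ro20-1724 (0.1 mM) present throughout.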

[19] = p53 small molecule agonists, cell-based qHTS assay (AID 1963582; active = well fitted activation curve with a large enough effect in the signal ratio in the repeat runs, not every such curve was filed as active; the % refers to the signal ratio)
Summary of the method: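 Measured: fluorescence from cleaved LiveBLAzer substrate. System: p53RE-bla cells, 16 h compound treatment at 37 C, 2 h substrate step at room temperature.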

[20] = biological target: Beta-2 adrenergic receptor (Homo sapiens) (UniProt P07550); assay: Adrenergic beta2 receptor (ADRB2) small molecule agonists, cell-based qHTS assay (AID 1963593);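 also: CHO cells stably overexpressing human ADRB2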
Summary of the method: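 CHO cells stably over-expressing ADRB2 were plated overnight at 37C, then dosed with compounds plus a stimulation mix containing 100uM IBMX and 25uM Ro-20-1724 for 0.5hr at room temperature. cAMP was measured by HTRF competition, 1hr.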

Measured: Potency

Gonadotropin-releasing hormone receptor (Homo sapiens), sequence (P30968 whole entry, looked up): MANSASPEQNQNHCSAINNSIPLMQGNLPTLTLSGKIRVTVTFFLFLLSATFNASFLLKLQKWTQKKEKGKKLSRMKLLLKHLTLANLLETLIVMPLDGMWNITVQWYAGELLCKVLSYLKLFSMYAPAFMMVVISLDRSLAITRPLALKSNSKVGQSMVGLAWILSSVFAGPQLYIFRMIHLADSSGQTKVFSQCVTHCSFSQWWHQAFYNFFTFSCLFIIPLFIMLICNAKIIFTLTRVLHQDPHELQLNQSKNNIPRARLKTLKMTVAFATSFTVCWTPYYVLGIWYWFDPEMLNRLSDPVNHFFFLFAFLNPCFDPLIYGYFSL
Beta-2 adrenergic receptor (Homo sapiens), sequence (P07550 whole entry, looked up): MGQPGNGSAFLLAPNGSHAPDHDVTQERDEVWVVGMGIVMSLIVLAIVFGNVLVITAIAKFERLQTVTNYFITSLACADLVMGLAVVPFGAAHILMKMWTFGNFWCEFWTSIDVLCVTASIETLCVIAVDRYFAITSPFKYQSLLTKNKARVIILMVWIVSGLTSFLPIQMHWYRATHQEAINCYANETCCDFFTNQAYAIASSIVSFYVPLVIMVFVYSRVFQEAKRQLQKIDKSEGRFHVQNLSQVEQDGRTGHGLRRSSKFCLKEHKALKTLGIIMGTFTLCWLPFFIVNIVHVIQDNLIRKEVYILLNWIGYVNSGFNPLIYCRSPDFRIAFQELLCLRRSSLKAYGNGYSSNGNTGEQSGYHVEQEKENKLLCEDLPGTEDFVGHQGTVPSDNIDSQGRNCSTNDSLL
5-hydroxytryptamine receptor 2A (Homo sapiens), sequence (P28223 whole entry, looked up): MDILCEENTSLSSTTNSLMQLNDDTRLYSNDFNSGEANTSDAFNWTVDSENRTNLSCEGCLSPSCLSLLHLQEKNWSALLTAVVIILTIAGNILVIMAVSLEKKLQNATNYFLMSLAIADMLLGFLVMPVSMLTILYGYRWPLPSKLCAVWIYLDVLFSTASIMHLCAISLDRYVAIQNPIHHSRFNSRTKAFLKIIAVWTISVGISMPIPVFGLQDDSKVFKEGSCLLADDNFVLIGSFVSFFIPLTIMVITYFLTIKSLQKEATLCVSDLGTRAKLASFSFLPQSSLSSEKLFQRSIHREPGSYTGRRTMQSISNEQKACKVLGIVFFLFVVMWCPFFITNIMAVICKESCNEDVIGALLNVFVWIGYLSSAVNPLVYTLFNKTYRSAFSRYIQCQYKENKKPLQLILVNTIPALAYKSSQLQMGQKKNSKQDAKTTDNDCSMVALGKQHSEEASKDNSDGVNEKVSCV
Muscarinic acetylcholine receptor M1 (Homo sapiens), sequence (P11229 whole entry, looked up): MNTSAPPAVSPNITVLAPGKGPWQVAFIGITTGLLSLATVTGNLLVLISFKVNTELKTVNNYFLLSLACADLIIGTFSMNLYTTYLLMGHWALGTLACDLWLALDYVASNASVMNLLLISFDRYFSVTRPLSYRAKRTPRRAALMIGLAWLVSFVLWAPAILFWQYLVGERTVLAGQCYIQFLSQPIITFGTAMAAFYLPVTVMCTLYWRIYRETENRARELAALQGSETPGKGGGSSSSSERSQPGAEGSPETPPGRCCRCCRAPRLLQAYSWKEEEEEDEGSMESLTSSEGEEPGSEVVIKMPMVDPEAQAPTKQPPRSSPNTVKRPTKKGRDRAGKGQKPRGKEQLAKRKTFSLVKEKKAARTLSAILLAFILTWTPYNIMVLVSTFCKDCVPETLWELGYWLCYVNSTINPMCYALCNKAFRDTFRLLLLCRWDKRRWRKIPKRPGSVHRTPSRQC
D(2) dopamine receptor (Homo sapiens), sequence (P14416 whole entry, looked up): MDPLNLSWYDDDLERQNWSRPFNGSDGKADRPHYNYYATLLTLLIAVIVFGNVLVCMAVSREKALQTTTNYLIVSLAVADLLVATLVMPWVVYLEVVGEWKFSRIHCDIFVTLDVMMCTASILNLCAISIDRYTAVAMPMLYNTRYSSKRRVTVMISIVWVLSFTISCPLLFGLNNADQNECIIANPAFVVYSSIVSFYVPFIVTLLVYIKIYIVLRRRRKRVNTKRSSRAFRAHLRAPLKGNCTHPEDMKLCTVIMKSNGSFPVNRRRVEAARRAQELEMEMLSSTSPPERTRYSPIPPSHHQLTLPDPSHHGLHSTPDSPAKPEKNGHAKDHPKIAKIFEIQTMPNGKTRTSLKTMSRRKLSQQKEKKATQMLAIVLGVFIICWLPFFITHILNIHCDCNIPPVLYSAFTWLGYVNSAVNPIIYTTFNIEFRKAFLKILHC

Nc1ccc(Cl)cc1
not listed: [19] | [20]
inactive: all other assays above

Clc1ccc(C(c2ccc(Cl)cc2)C(Cl)Cl)cc1
15.6 µM (active) and inactive: [2]
active: [1] 27.8 µM | [9] 41.4 µM
not listed: [7] | [11] | [12] | [14] | [20]
inactive: all other assays above

O=S(=O)(Oc1ccc(Cl)cc1)c1ccc(Cl)cc1
27.7 µM (active) and inactive: [2]
not listed: [5] | [6] | [19]
inactive: all other assays above

CCOC(=O)c1cncn1C(C)c1ccccc1 (configuration not stated)
not listed: [5] | [17]
inactive: all other assays above

CCCCC(C#N)(Cn1cncn1)c1ccc(Cl)cc1 (configuration not stated)
not listed: [4] | [14]
inactive: all other assays above

CN(C)[C@@H]1C(=O)C(C(N)=O)=C(O)[C@@]2(O)C(=O)C3=C(O)c4c(O)cccc4[C@@](C)(O)[C@H]3[C@H](O)[C@@H]12
not listed: [5] | [6] | [9] | [11] | [19]
inactive: all other assays above

CCCCN(CC)c1c([N+](=O)[O-])cc(C(F)(F)F)cc1[N+](=O)[O-]
active: [2] 61.1 µM
not listed: [5]
inactive: all other assays above

c1ccc2c(c1)oc1ccccc12
not listed: [3]
inactive: all other assays above

C/C(=N\NC(=O)Nc1cc(F)cc(F)c1)c1ncccc1C(=O)O
not listed: [7] | [18]
inactive: all other assays above

Clc1ccccc1Cl
not listed: [5] | [6] | [15] | [19]
inactive: all other assays above

COP(=S)(OC)Oc1ccc(SC)c(C)c1
inactive and 24.3 µM (active): [2]
not listed: [6] | [19]
inactive: all other assays above

CC(C(=O)c1ccccc1)N(C)C (configuration not stated)
not listed: [9]
inactive: all other assays above

CCCCOC(=O)c1ccccc1C(=O)O
not listed: [5] | [8] | [20]
inactive: all other assays above

CCc1cnc(C2=NC(C)(C(C)C)C(=O)N2)c(C(=O)O)c1 (configuration not stated)
not listed: [5] | [6] | [11] | [19]
inactive: all other assays above

COS(=O)(=O)OC
not listed: [19]
inactive: all other assays above
